Most compounds without a hit are left out; they make up all but 7.3% or so of the library.
SMN2 splice enh = qHTS Assay for Enhancers of SMN2 Splice Variant Expression | HEK293 SMN2-luciferase splicing reporter, luminescence, 30-36 h | Potency, µM (top dose mostly 46.1 µM), without a hit: top-dose activity change, positive = activation, most hits filed as activators | 210,000 compounds, 2.8% hits; further: % of control where 0% means no effect; nearly all actives have a fitted effect of over 55% in size
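qHTS luciferase splicing reporter: luminescence rises when SMN2 exon 7 is included in transfected HEK293 cells. Compound exposure lasted 30-36 h at 37C, with 4.5 mM final sodium butyrate as control, followed by a ONE-Glo read.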
KinaseGlo FLuc = Counterscreen for Luciferase (Kinase-Glo TM) Inhibition; Luciferin 4-monooxygenase (Photuris pensylvanica), Q27757; Kinase-Glo luciferase, ATP luminescence, 8 min; Potency, µM (doses to about 38.3 µM), for inactives: at the highest dose activity change, negative = inhibition, actives largely listed as inhibitors; 200,000 compounds, 0.28% hits; further: on the % scale 0 is the no-effect control and ±100 the full control effect; nearly all actives have a fitted effect of over 60% in size
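Luminescence was the read-out, taken after 8-minute incubation at ambient temperature. Luciferase turned over luciferin with 10 uM ATP in imidazole pH 7.2 buffer containing KCl, MgCl2, Tween 20 and BSA.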
FLuc counter = qHTS profiling assay for firefly luciferase inhibitor/activator using purifed enzyme and Km concentrations of substrates (counterscreen for miR-21 project); Luciferin 4-monooxygenase (Photinus pyralis), P08659; purified FLuc, Km substrates, luminescence inhibition; Potency, µM (doses to about 57.5 µM), inactives show at the highest dose activity change, negative = inhibition, usual class: inhibitors; 360,000 compounds, 6.9% hits;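 further: plate controls were vehicle for no effect and reference inhibitor for full effect; nearly all actives have a fitted effect of over 55% in size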
Target sequence (P08659 whole entry, looked up): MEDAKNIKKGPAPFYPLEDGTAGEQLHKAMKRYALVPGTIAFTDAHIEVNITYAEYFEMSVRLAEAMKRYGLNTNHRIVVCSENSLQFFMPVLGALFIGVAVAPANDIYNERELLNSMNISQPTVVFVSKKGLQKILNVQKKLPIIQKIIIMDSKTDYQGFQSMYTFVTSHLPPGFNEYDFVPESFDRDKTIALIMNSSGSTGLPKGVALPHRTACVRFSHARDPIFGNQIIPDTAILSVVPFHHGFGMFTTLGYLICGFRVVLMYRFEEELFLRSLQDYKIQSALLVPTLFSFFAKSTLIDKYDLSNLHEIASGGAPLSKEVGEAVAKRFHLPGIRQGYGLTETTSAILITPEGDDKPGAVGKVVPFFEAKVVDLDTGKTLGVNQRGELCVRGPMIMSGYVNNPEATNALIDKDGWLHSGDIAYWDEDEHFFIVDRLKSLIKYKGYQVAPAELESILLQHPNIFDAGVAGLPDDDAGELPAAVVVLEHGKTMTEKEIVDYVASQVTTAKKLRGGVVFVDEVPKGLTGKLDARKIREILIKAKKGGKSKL
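Purified P. pyralis luciferase (10nM final) with 10uM D-luciferin and 10uM ATP (Km levels) in 50mM Tris acetate pH 7.5, 10mM Mg acetate, 0.01% Tween-20, 0.05% BSA; qHTS 6-point titration, ~60 µM downward; luminescence read.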
Rab9 prom act = qHTS Assay for Rab9 Promoter Activators; 320,000 compounds, 2.8% hits; Potency, µM (doses to about 9.22 µM), inactives show at the top dose activation, negative = inhibition, hits mostly activators; Huh7 Rab9 promoter-luciferase reporter, luminescence, 24 h; further: % of control where 0% means no effect; nearly all actives have a fitted effect of over 60% in size
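Huh7 cells stably carrying a Rab9 promoter-luciferase reporter, 1500 cells per well in OP-MEM I with 10% FBS, treated with compound 24 hours at 37C. Luciferase activity read by luminescence after 10 minutes with Amplite reagent.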
NPC1 promoter act = qHTS Assay for NPC1 Promoter Activators; 320,000 compounds, 2.4% hits; Huh7 NPC1 promoter luciferase reporter, 24 h; AID 485313, 2010; Potency, µM (highest dose often 9.22 µM), for inactives: top-dose activation, hits mostly activators; further: % of control where 0% means no effect; nearly all actives have a fitted effect of over 60% in size
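Luminescence from an NPC1 promoter-driven luciferase reporter in stably transfected Huh7 cells was measured after 24 h compound treatment at 37 °C, followed by 10 min ambient incubation with luciferase detection reagent.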
The depositor's hits bear a star; ? = inconclusive; nt = not tested or not shown; [ ] = remark or other dose. The call rests on the fitted dose curve; in most records, active means well fitted curve in the direction sought with a large enough effect; inconclusive means small, poorly fitted or top-dose-only effect, or another doubt; inactive means no such curve, though single readings can be large; an effect the other way counts as inactive or inconclusive. Potency means the concentration at half of the fitted maximal effect.

SMILES	SMN2 splice enh	KinaseGlo FLuc	FLuc counter	Rab9 prom act	NPC1 promoter act
FC(F)(F)c1cnc(-c2cnc(-c3cccnc3)nc2)c(Cl)c1	13µM*	-3%	?	4µM*	2.5µM*
CCOc1ccc(C(=O)c2oc3ccccc3c2NC(=O)c2cc(-c3ccc(C)cc3)on2)cc1	nt	nt	5%	nt	nt
Cn1c(N=Nc2ccc(N3CCOCC3)cc2)[n+](C)c2ccccc21	-3%	13µM*	7.6µM*	-10%	-14%
Cc1ccc(C2/C(=C(/O)c3cnn(-c4ccccc4)c3C)C(=O)C(=O)N2CCN2CCOCC2)o1 (stereo not drawn)	-52%	2%	21µM*	2.8µM*	3.5µM*
O=C(CSc1nc2ccccc2n1Cc1cccc(F)c1)NCc1ccccc1	nt	nt	-18%	nt	nt
COc1cc(C2CC(c3ccccc3)=NN2c2ccccc2)ccc1OCC(=O)O (stereo not drawn)	nt	nt	15µM*	1%	0%
Cc1ccc(-c2nc(CS(=O)(=O)CC(=O)N3CCN(c4cccc(C)c4C)CC3)c(C)o2)cc1	-15%	nt	-12%	nt	nt
Fc1ccccc1-c1ccc(/C=N/Nc2nc3ccccc3[nH]2)o1	22µM*	?	0.27µM*	3.5µM*	?
Cc1ccc(-n2cc(C(=O)c3ccccc3O)cn2)cc1	-42%	?	0.3µM*	?	0.56µM*
CCOc1ccccc1CNC(=O)C1CCN(c2nn3cc(-c4ccc(F)cc4)nc3s2)CC1	nt	nt	-5%	nt	nt
CCN(CC)c1ccc(Nc2nc(-c3cccnc3)cs2)cc1	nt	nt	11µM*	3.2µM*	2.8µM*
Cc1csc2nc(COc3ccccc3NC(=O)c3ccccc3Cl)cc(=O)n12	6%	nt	-7%	nt	nt
O=C(Nc1cccc(-c2cn3cccnc3n2)c1)Nc1ccccc1F	-8%	-2%	13µM*	?	-4%
Cc1cc(Cl)ccc1NC(=O)CN1C(=O)CSc2ccc(S(=O)(=O)N(C)C)cc21	nt	nt	3%	nt	nt
Cc1ccc(C)c(C(=N)c2ccccc2Cc2ccccc2)c1	-16%[9.22 µM]	-5%[7.66 µM]	nt	nt	nt
Cc1ccc(C(=O)O/N=C/c2c(N3CCOCC3)n(C)c3ccccc23)cc1	-47%	2%	6µM*	-39%	-17%
CCc1ccc(Sc2cc(C(=O)NCCCN3CCC(C)CC3)c3ccccc3n2)cc1	nt	nt	0%	nt	nt
COc1ccccc1CNc1ncnc2c1cnn2-c1ccc(C)cc1	nt	nt	17µM*	nt	nt
CC(Sc1nccn1C)C(=O)Nc1ccccc1C#N (stereo not drawn)	-8%	nt	-3%	nt	nt
CCc1ccc(C(=O)c2cn(CC(=O)Nc3ccc4c(c3)OCCO4)c3ccc(CC)cc3c2=O)cc1	-3%	nt	0%	nt	nt
Cc1cc(Nc2ccccc2)n(C(=O)c2ccc(Cl)cc2)n1	20%	1%	11µM*	8%	17%
O=C(N/N=C/c1c(Cl)cccc1Cl)c1ccccc1F	26%	-4%	-19%	6%	10%
CCOc1ccc(N=Cc2c(C)[nH]n(-c3nc4ccccc4[nH]3)c2=O)cc1	12%	8.9µM*	8.5µM*	?	25%
COc1ccccc1CNC(=O)CSc1ccsc1[N+](=O)[O-]	80%	-4%	?	3.5µM*	?
CC(C)c1ccccc1NC(=O)c1ccc2ncsc2c1	nt	nt	?	-2%	2%
SMILES	SMN2 splice enh	KinaseGlo FLuc	FLuc counter	Rab9 prom act	NPC1 promoter act
Cc1ccc(SCC(=O)N2CCOCC2)cc1	11µM*	0%	?	?	26%
COC(=O)c1nn(-c2ccccc2)nc1-c1nn(-c2ccccc2)nc1C(=O)OC	4%	4%	2.4µM*	6%	9%
CC(=O)N1N=C(c2ccc(Cl)cc2)CC1c1ccc([N+](=O)[O-])cc1 (stereo not drawn)	nt	nt	-1%	3%	-5%
CCc1ccc(/C=C2\Oc3cc(OC(=O)N4CCOCC4)ccc3C2=O)cc1	-47%	-3%	7.6µM*	-10%	-6%
COc1ccc(Cl)cc1C(=O)Nc1ccc2c(c1)OCO2	15%	-11%	24µM*	?	?
CN1CCN(CCCN)CC1	-4%[9.22 µM]	-9%[7.66 µM]	nt	nt	nt
CCc1ccc(-c2cc(-c3n[nH]c(=S)n3CC)c3ccccc3n2)cc1	?	-8%	1.2µM*	24%	13%
Cc1cc(C(=O)N/N=C/c2cn(C)nc2C)c2ccccc2n1	nt	nt	0%	-1%	-5%
CC(CNC(=O)c1ccc(Cn2c(SCc3ccccc3)nc3cccnc32)cc1)c1ccccc1 (stereo not drawn)	nt	nt	4.8µM*	nt	nt
Cc1nc2ccc(NC(=O)c3sccc3C)cc2s1	11µM*	-19%	7.6µM*	2.2µM*	1.8µM*
CCn1c(=NC(=O)c2ccco2)sc2cccc(F)c21	16µM*	3%	17µM*	10%	5%
COc1cccc(N2CC(C(=O)Nc3nnc(SCC(=O)Nc4ccc(NC(C)=O)cc4)s3)CC2=O)c1 (stereo not drawn)	nt	nt	-16%	-1%	0%
Clc1ccc(-n2ncc3c(N4CCCCCC4)ncnc32)cc1	-101%	-11%	0.19µM*	-18%	-11%
CN(C)CCN(C(=O)c1cccs1)c1nc2cc3c(cc2s1)OCCO3	nt	nt	-17%	?	21%
CCOC(=O)c1c(-c2ccccc2)csc1NC(=O)c1cc(-c2ccc(Cl)cc2)on1	-4%	nt	5%	nt	nt
COc1ccc(OCC(=O)N/N=C/c2cccn2-c2cccc(C(=O)O)c2)cc1	nt	nt	13µM*	-2%	0%
O=C(O)/C=C/C(=O)Nc1nccs1	nt	nt	5%	2%	-3%
O=C(c1cccc(F)c1)N1CCc2ccccc2C1	?	5%	?	18%	2%
Cc1nc2ccc(NC(=O)Cc3cccc(F)c3)cc2s1	27%	2%	19µM*	30%	21%
O=[N+]([O-])c1ccc(/C=N/Nc2ccccn2)cc1	nt	nt	-18%	?	?
CS(=O)(=O)c1ccc2c(c1)sc1nc(=O)c(/C=C3/C=CC(=O)C(O)=C3)c(N)n12	nt	nt	4.8µM*	1%	20%
Cc1ccc(-n2nnc(-c3cnc4ccccc4c3)n2)cc1	nt	nt	0.43µM*	0.32µM*	0.89µM*
Cn1c(=O)n(/N=C/c2ccccc2)c2ccccc21	?	0%	15µM*	17%	27%
Cc1cccc(OCC(=O)Nc2cccc(C(=O)OCc3cc(=O)n4c(C)csc4n3)c2)c1	nt	nt	-14%	nt	nt
C(=N\Nc1nc2ccccc2[nH]1)/c1ccc2ncccc2c1	nt	nt	2.1µM*	0.79µM*	1.4µM*
SMILES	SMN2 splice enh	KinaseGlo FLuc	FLuc counter	Rab9 prom act	NPC1 promoter act
O=C(Nc1ccc2c(c1)OCCO2)c1cccc(S(=O)(=O)N2CCCCC2)c1	-10%	-2%	?	-6%	-2%
O=C(/C=C/c1ccccc1)Nc1nc2n(n1)C(c1ccc(F)cc1)C=C(c1ccccc1)N2 (stereo not drawn)	nt	nt	-7%	nt	nt
COc1cc(/C=N/Nc2ccc(C(=O)O)cc2)cc(OC)c1OC	nt	nt	11µM*	2µM*	1.6µM*
CCOc1ccc(-c2nc(-c3ccccc3)no2)cc1OCC	-3%	-2%	13µM*	?	?
CCOC(=O)CSc1nc(-c2ccc(OC)cc2)ns1	29%	2%	24µM*	1%	-1%
COc1ccc(/C=N/OCC(=O)Nc2nc3ccccc3s2)cc1OC	-25%	-30%	-17%	-8%	0%
Cc1ccc(Nc2nnc(SCC(=O)NCCN3C(=O)CSC3=O)s2)cc1	?	-19%	8.5µM*	11%	2%
